From PubChem BioAssay (EPA / NIEHS)
Active and inactive are the calls of the source. The calls were made as follows: active = hit-call score of the fitted dose curve at least 0.9, where 1 is the maximum; inactive = score below 0.9.

Read-out: Vascular cell adhesion molecule 1 (VCAM1), VCAM1 (gene 7412)
Assay: BSK_hDFCGF_VCAM1: BioMAP Diversity Plus: hDFCGF Assay for Vascular cell adhesion molecule 1 (VCAM1) Biomarker Activity (AID 2283065);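 as to AC50: VCAM-1 protein level quantified by ELISA after 24 h chemical exposure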
Details: primary human foreskin fibroblasts; actives raise or lower the signal
Outline: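 ELISA readout of VCAM-1 on human dermal fibroblast primary cultures, 24 h after chemical exposure. Gain or loss of signal fitted in both directions against DMSO baseline.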

Structure (SMILES)	AC50	outcome
CCCCCCc1ccc(O)cc1O	28.1 µM (active)	
COc1ccc2sc(C(=O)Nc3nnn[nH]3)c(OC(C)C)c2c1	12.2 µM (active)	
CN(C)c1ccc(N=NS(=O)(=O)O)cc1	3.79 µM (active)	
Nc1nc2ncc(CNc3ccc(C(=O)N[C@@H](CCC(=O)O)C(=O)O)cc3)nc2c(=O)[nH]1		inactive
CCn1nc(Cc2ccccc2)cc1C1CCN(C[C@H]2C[C@H](N(C)[C@@H](C(=O)O)C(C)C)C[C@@H]2c2cccc(F)c2)CC1		inactive
Cc1ccc(C)c(O)c1		inactive
C=CC(=C)CCC=C(C)C		inactive
O=C1OC(=O)C2C3C=CC(C3)C12 (centres undefined)		inactive
CCOC(=O)COc1ccc2c(c1)CC(NCC(O)c1cccc(Cl)c1)CC2 (centres undefined)	21.9 µM (active)	
CCOCCOCCOCCO		inactive
CCCC(=O)OCC		inactive
O=C(O)c1cc(N=Nc2ccc(S(=O)(=O)Nc3ccccn3)cc2)ccc1O		inactive
O=C(NS(=O)(=O)/C=C/c1ccccc1)c1ccc(F)cc1Cl		inactive
C[C@](N)(Cc1ccc(O)c(O)c1)C(=O)O	20 µM (active)	
CCCCC(CC)COC(=O)CCCCCCCCC(=O)OCC(CC)CCCC (centres undefined)		inactive
CCCCCCCCCCCCc1ccccc1		inactive
O=P(OC(CCl)CCl)(OC(CCl)CCl)OC(CCl)CCl		inactive
CNS(=O)(=O)c1cc(C(=O)N2CCC(CCN3C4CCC3CC(n3c(C)nc5ccccc53)C4)(c3cccc(F)c3)CC2)c(Cl)cc1F (centres undefined)		inactive
Oc1ccc2c(c1)-c1ccccc1C2		inactive
CC(C)CCCCCCOC(=O)c1ccc(C(=O)OCCCCCCC(C)C)c(C(=O)OCCCCCCC(C)C)c1		inactive
O=C(O)CCN(C1(C(=O)NO)CCCC1)S(=O)(=O)c1ccc(Oc2ccc(F)cc2)cc1		inactive
COc1cccc(-c2ccc(/C=C\CN3CCCCCC3)cc2Cl)c1	30.5 µM (active)	
O=C(OC[C@H]1O[C@@H](OC(=O)c2cc(O)c(O)c(OC(=O)c3cc(O)c(O)c(O)c3)c2)[C@H](OC(=O)c2cc(O)c(O)c(OC(=O)c3cc(O)c(O)c(O)c3)c2)[C@@H](OC(=O)c2cc(O)c(O)c(OC(=O)c3cc(O)c(O)c(O)c3)c2)[C@@H]1OC(=O)c1cc(O)c(O)c(OC(=O)c2cc(O)c(O)c(O)c2)c1)c1cc(O)c(O)c(OC(=O)c2cc(O)c(O)c(O)c2)c1	3.31 µM (active)	
Clc1nc(Cl)c(Cl)c(Cl)c1Cl		inactive
COc1ccc(/C=C/S(=O)(=O)NC(=O)c2ccc(C)cc2Cl)cc1		inactive
COC(=O)CC(=O)OC		inactive
O=c1[nH]c2ccc(S(=O)CCN3CCC(Cc4ccc(F)cc4)CC3)cc2o1 (centres undefined)		inactive
CC[C@H](C)C(=O)O[C@H]1C[C@@H](C)C=C2C=C[C@H](C)[C@H](CC[C@@H]3C[C@@H](O)CC(=O)O3)[C@H]21	29.8 µM (active)	
Cc1c(-c2cccnc2)c2ccccc2n1CCCCC(=O)O		inactive
